The values below come from PubChem BioAssay (EPA / NIEHS).

Where “and” joins values, the source holds several entries; their conditions need not be identical. Equal values may be shown once. Records with an inconclusive call do not appear. Calls of active or inactive are those of the source. How the source made its calls, unless noted: active means hit-call score of the fitted dose curve at least 0.9, where 1 is the maximum; inactive means score below 0.9.

For one test, the target named is Estrogen receptor (Homo sapiens) (UniProt P03372). Kind of test: CCTE_Deisenroth_AIME_384WELL_LUC_Active: CCTE's 384-well Estrogen Receptor Transactivation Assay with AIME metabolic competence (ERTA luciferase; metabolism positive), Deisenroth Lab (AID 2284030; active means hit-call score of the fitted dose curve at least 0.9, where 1 is the maximum). In a few lines: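 Readout: bioluminescent luciferase induction in VM7Luc4E2 cells 24 hour after receiving medium from a 2 h rat hepatic S9 (induced, alginate microsphere) metabolism step. Concentrations 0.002 - 200 uM; activity scaled to 17beta-estradiol positive control.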
Sequence of Estrogen receptor (Homo sapiens) (P03372 whole entry, looked up): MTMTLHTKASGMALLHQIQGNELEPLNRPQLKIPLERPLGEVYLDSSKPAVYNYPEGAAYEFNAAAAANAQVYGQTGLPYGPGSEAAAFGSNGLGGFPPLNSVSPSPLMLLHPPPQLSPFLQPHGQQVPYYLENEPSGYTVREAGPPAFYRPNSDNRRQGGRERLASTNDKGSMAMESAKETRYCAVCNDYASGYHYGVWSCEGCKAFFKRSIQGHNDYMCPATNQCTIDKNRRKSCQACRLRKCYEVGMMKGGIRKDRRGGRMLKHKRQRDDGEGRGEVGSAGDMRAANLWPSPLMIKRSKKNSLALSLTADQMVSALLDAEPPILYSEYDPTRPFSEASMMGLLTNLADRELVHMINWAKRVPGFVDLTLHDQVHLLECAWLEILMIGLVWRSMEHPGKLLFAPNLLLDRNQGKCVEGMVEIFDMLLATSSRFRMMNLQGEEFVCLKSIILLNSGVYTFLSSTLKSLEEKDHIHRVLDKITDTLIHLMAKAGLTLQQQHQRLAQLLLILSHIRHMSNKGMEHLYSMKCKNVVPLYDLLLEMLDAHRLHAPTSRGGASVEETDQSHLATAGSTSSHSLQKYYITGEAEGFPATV
With `C=CC(C)CCCC(C)(C)O` (centres undefined), the outcome was inactive.

`CCCC1CCC(=O)CC1`: the result was inactive.

`CCCCCCCCOC(=O)c1ccc(O)cc1`: the outcome was inactive.

Regarding `[Na+]`, the compound was called inactive.

Take `CCCO`: the compound was called inactive.

Turning to `CCCCOCCOCCOCCO`, the compound was called inactive.

For `[O-]/[N+](=N\O)c1ccccc1`, the AC50 – broadly, the concentration giving half of the maximal activity seen – was 72800 nM (active).

In the case of `CCCC[N+](C)(CCCC)CCCC`, the outcome was inactive.

Test system in another test: not listed separately
Kind of test: CCTE_Shafer_MEA_dev_firing_rate_mean: CCTE's Neural Network Formation Assay for Mean Firing Rate, Shafer Lab (AID 2284031).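 On AC50: curve fitted for loss of firing so AC50 reflects decreased mean firing rate.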 In a few lines: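 Steps: seed rat cortical cells (1.5 x 10^5/well) with laminin on PEI-coated MEA; dose day 0; record DIV 5/7/9/12, full media and compound exchange after DIV 5 and 9 recordings; compute well-mean firing rate AUC.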
For `C[C@]12CC[C@@H]3c4ccc(O)cc4CC[C@H]3[C@@H]1CC[C@@H]2O`, the call was inactive.

In the case of `N[C@@H](CCC(=O)O)C(=O)O`, the compound was called inactive.

For the compound `N#CCCNCCC#N`, the call was inactive.

In the case of `CCCCC(CC)COC(=O)COc1ccc(Cl)cc1C` (centres undefined), the compound was classed as inactive.

As for `CC/C(=C(\c1ccccc1)c1ccc(OCCN(C)C)cc1)c1ccccc1`, the AC50 is 32.9 nM (active).

With `CC(C)Cc1ccc(C(C)C(=O)O)cc1` (centres undefined), the compound was classed as inactive.

Test system in a further test: not listed separately
As to the kind of experiment: CCTE_Shafer_MEA_dev_per_burst_spike_percent: CCTE's Neural Network Formation Assay for Percent of Spikes in a Burst, Shafer Lab (AID 2284032).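 On AC50: fitted as a decrease in burst spike percentage below DMSO baseline.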 An outline of the steps:
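Value is trapezoidal AUC over recordings on days 5, 7, 9 and 12 of the well-mean fraction of spikes falling in single-electrode bursts; rat cortical cultures exposed continuously from plating, treatment renewed DIV 5 and 9, fitted downward against DMSO.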
As for `C[C@]12CC[C@@H]3c4ccc(O)cc4CC[C@H]3[C@@H]1CC[C@@H]2O`, the call was inactive.

`N[C@@H](CCC(=O)O)C(=O)O`: the compound was classed as inactive.

Take `N#CCCNCCC#N`: the result was inactive.

Turning to `CCCCC(CC)COC(=O)COc1ccc(Cl)cc1C` (centres undefined), the compound was called inactive.

As to `CC/C(=C(\c1ccccc1)c1ccc(OCCN(C)C)cc1)c1ccccc1`, the AC50 is 1980 nM (active).

With `CC(C)Cc1ccc(C(C)C(=O)O)cc1` (centres undefined), the call was inactive.

In the next test the target is Estrogen receptor (Homo sapiens) (UniProt P03372). As to the kind of experiment: CCTE_Deisenroth_AIME_384WELL_LUC_Inactive: CCTE's 384-well Estrogen Receptor Transactivation Assay without AIME metabolic competence (ERTA luciferase; metabolism negative), Deisenroth Lab (AID 2284038; active means hit-call score of the fitted dose curve at least 0.9, where 1 is the maximum;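 further: VM7Luc4E2 breast cells given medium preincubated 2 h with S9-free microspheres; hits raise estrogen receptor luciferase signal so potencies reflect agonists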). An outline of the steps: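 VM7Luc4E2 ER transactivation, luciferase bioluminescence after 24 h, using medium pre-incubated 2 h with S9-free alginate microspheres. Concentrations 0.002–200 uM; gain of signal fitted relative to 17beta-estradiol.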
As to `C=CC(C)CCCC(C)(C)O` (centres undefined), the outcome was inactive.

As for `O=C1OC2(c3ccc(O)cc3Oc3cc(O)ccc32)c2ccccc21`, the compound was classed as inactive.

For the compound `CCCC1CCC(=O)CC1`, the compound was classed as inactive.

For the compound `CCC(=O)OC(C)(C)C1CC=C(C)CC1` (centres undefined), the compound was called inactive.

As for `CCCCCCCCOC(=O)c1ccc(O)cc1`, the AC50 was 39700 nM (active).

On to `[Na+]`, for which the compound was called inactive.

With `CCCO`, the call was inactive.

`CCCCOCCOCCOCCO`: the call was inactive.

Regarding `[O-]/[N+](=N\O)c1ccccc1`, the AC50 is 59000 nM (active).

Test system in another test: not listed separately
Kind of test: CCTE_Deisenroth_AIME_384WELL_CTox_Inactive: Cytotoxicity Assessment (CTOX) in CCTE's 384-well Estrogen Receptor Transactivation Assay without AIME metabolic competence (metabolism negative), Deisenroth Lab (AID 2284039; active means hit-call score of the fitted dose curve at least 0.9, where 1 is the maximum;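 further: cell viability via live-cell protease substrate cleaved to fluorescent probe; cells exposed 24 h to medium preincubated 2 h with alginate-water beads without S9; loss of fluorescence signal means loss of viability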). An outline of the steps:
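Fluorescence from a live-cell protease substrate, read after 24 h in VM7Luc4E2 cells, indicated viability. Test medium came from a 2 h AIME step without hepatic S9 (alginate-water microspheres); concentrations spanned 0.002 - 200 uM, single technical replicate per run.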
In the case of `C=CC(C)CCCC(C)(C)O` (centres undefined), the compound was classed as inactive.

Take `CCCCCCCCCCCCOCCOS(=O)(=O)O`: the AC50 is 107000 nM (active).

For the compound `CCCC[N+](C)(CCCC)CCCC`, the compound was called inactive.

On to `C#C[C@]1(O)CC[C@H]2[C@@H]3CCc4cc(O)ccc4[C@H]3CC[C@@]21C`, for which the AC50 was 93700 nM (active).

Test system in a further test: not listed separately
Kind of test: CCTE_Shafer_MEA_dev_active_electrodes_number: CCTE's Neural Network Formation Assay for Number of Active Electrodes, Shafer Lab (AID 2284040; active means hit-call score of the fitted dose curve at least 0.9, where 1 is the maximum;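 on AC50: potency for loss of active electrodes versus DMSO so lower counts are hits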). In a few lines: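 Counts electrodes per well firing at least 5 spikes/min, recorded on days 5, 7, 9 and 12 in rat cortical cultures dosed continuously from plating (treatment refreshed DIV 5, 9). Value is the area under the curve over recordings, fitted downward relative to DMSO.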
`C[C@]12CC[C@@H]3c4ccc(O)cc4CC[C@H]3[C@@H]1CC[C@@H]2O`: the AC50 is 10 µM (active) and 13.5 µM (active).

Turning to `N#CCCNCCC#N`, the compound was classed as inactive.

As to `CCCCC(CC)COC(=O)COc1ccc(Cl)cc1C` (centres undefined), the result was inactive.

Regarding `CC/C(=C(\c1ccccc1)c1ccc(OCCN(C)C)cc1)c1ccccc1`, the AC50 was 329 nM (active).

Take `CC(C)Cc1ccc(C(C)C(=O)O)cc1` (centres undefined): the compound was classed as inactive.

The target of the next test is Estrogen receptor (Homo sapiens) (UniProt P03372). As to the kind of experiment: CCTE_Deisenroth_AIME_384WELL_LUC_Shift: CCTE's 384-well Estrogen Receptor Transactivation Assay with AIME metabolic competence data shift (ERTA luciferase; difference in metabolism positive and negative), Deisenroth Lab (AID 2284041).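 Further: shift is response with S9 minus without S9 so positive means metabolism raised ER signal.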 An outline of the steps:
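Chemicals (0.002–200 uM, 10 points) pre-incubated 2 h with alginate-encapsulated induced male Sprague Dawley rat liver S9 or S9-free, then medium applied 24 h to VM7Luc4E2 cells; luciferase. Endpoint is per-concentration difference, S9-positive minus negative.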
For `C=CC(C)CCCC(C)(C)O` (centres undefined), the result was inactive.

Take `O=C1OC2(c3ccc(O)cc3Oc3cc(O)ccc32)c2ccccc21`: the result was inactive.

With `CCCC1CCC(=O)CC1`, the outcome was inactive.

With `CCC(=O)OC(C)(C)C1CC=C(C)CC1` (centres undefined), the outcome was inactive.

For `CCCCCCCCOC(=O)c1ccc(O)cc1`, the AC50 is 36300 nM (active).

`[Na+]`: the outcome was inactive.

With `CCCO`, the outcome was inactive.

In the case of `CCCCOCCOCCOCCO`, the outcome was inactive.

As for `CCCCCCCCCCCCOCCOS(=O)(=O)O`, the result was inactive.

In the case of `[O-]/[N+](=N\O)c1ccccc1`, the AC50 is 81000 nM (active).

For the compound `CCCC[N+](C)(CCCC)CCCC`, the result was inactive.

Test system in the next test: not listed separately
Kind of test: CCTE_Shafer_MEA_dev_burst_rate: CCTE's Neural Network Formation Assay for Burst Rate, Shafer Lab (AID 2284042).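 On AC50: potency for loss of burst rate below DMSO control.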 An outline of the steps: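 Developmental network assay measuring how 12-day exposure of rat cortical neuron cultures alters bursting on extracellular MEA recordings. Values are AUC of well-mean burst rate across four recording days, relative to DMSO vehicle.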
Turning to `C[C@]12CC[C@@H]3c4ccc(O)cc4CC[C@H]3[C@@H]1CC[C@@H]2O`, the compound was called inactive.

Take `N[C@@H](CCC(=O)O)C(=O)O`: the compound was called inactive.

Take `N#CCCNCCC#N`: the call was inactive.

In the case of `CCCCC(CC)COC(=O)COc1ccc(Cl)cc1C` (centres undefined), the compound was called inactive.

On to `CC/C(=C(\c1ccccc1)c1ccc(OCCN(C)C)cc1)c1ccccc1`, for which the AC50 was 122 nM (active).

Take `CC(C)Cc1ccc(C(C)C(=O)O)cc1` (centres undefined): the compound was classed as inactive.

Test system in the next test: not listed separately
As to the kind of experiment: CCTE_Shafer_MEA_dev_bursting_electrodes_number: CCTE's Neural Network Formation Assay for Number of Bursting Electrodes, Shafer Lab (AID 2284043; active means hit-call score of the fitted dose curve at least 0.9, where 1 is the maximum;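 on AC50: potency is for loss of bursting electrodes relative to DMSO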). In a few lines:
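Rat cortical primary neurons, 48-well MEA, 16 electrodes/well; dosing DIV 0–12, re-dosed with full media change DIV 5, 9. Recordings DIV 5/7/9/12, AxIS adaptive spike detector; bursting electrode = ≥1 burst/2 min. AUC across days; loss of signal vs DMSO.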
Regarding `C[C@]12CC[C@@H]3c4ccc(O)cc4CC[C@H]3[C@@H]1CC[C@@H]2O`, the AC50 is 10000 nM (active).

In the case of `N[C@@H](CCC(=O)O)C(=O)O`, the call was inactive.

Take `N#CCCNCCC#N`: the compound was called inactive.

`CCCCC(CC)COC(=O)COc1ccc(Cl)cc1C` (centres undefined): the result was inactive.

On to `CC/C(=C(\c1ccccc1)c1ccc(OCCN(C)C)cc1)c1ccccc1`, for which the AC50 was 203 nM (active).

For `CC(C)Cc1ccc(C(C)C(=O)O)cc1` (centres undefined), the AC50 is 2980 nM (active).

Test system in the next test: not listed separately
Kind of test: CCTE_Shafer_MEA_dev_per_burst_interspike_interval: CCTE's Neural Network Formation Assay for Burst Interspike Interval, Shafer Lab (AID 2284044).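 On AC50: potency for a decrease of within-burst interspike interval below DMSO level.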 In a few lines:
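Readout is the average time between spikes inside single-electrode bursts, taken as a well mean across bursting electrodes. Cortical neurons from rat developed networks on MEA plates under continuous 12-day exposure; recordings on days 5, 7, 9 and 12 were integrated by trapezoidal AUC.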
Consider `C[C@]12CC[C@@H]3c4ccc(O)cc4CC[C@H]3[C@@H]1CC[C@@H]2O`, for which the compound was classed as inactive.

Take `N[C@@H](CCC(=O)O)C(=O)O`: the result was inactive.

On to `N#CCCNCCC#N`, for which the result was inactive.

In the case of `CCCCC(CC)COC(=O)COc1ccc(Cl)cc1C` (centres undefined), the result was inactive.

Consider `CC/C(=C(\c1ccccc1)c1ccc(OCCN(C)C)cc1)c1ccccc1`, for which the AC50 was 307 nM (active).

Take `CC(C)Cc1ccc(C(C)C(=O)O)cc1` (centres undefined): the compound was classed as inactive.

Test system in the next test: not listed separately
Kind of test: CCTE_Shafer_MEA_dev_burst_duration_mean: CCTE's Neural Network Formation Assay for Mean Burst Duration, Shafer Lab (AID 2284045).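 On AC50: curve fitted for loss meaning shorter burst duration than DMSO.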 In a few lines: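 Rat cortical cultures, 1.5 x 10^5 cells/well with laminin drop; continuous dosing days 0–12, media plus treatment refreshed DIV 5, 9. AxIS adaptive spike detection; mean single-electrode burst duration, AUC over four recordings, negative direction vs DMSO.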
For the compound `C[C@]12CC[C@@H]3c4ccc(O)cc4CC[C@H]3[C@@H]1CC[C@@H]2O`, the result was inactive.

As for `N[C@@H](CCC(=O)O)C(=O)O`, the compound was called inactive.

Turning to `N#CCCNCCC#N`, the result was inactive.

`CCCCC(CC)COC(=O)COc1ccc(Cl)cc1C` (centres undefined): the compound was called inactive.

For `CC/C(=C(\c1ccccc1)c1ccc(OCCN(C)C)cc1)c1ccccc1`, the AC50 was 30.4 nM (active).

For `CC(C)Cc1ccc(C(C)C(=O)O)cc1` (centres undefined), the call was inactive.

Test system in the next test: not listed separately
Kind of test: CCTE_Shafer_MEA_dev_interburst_interval_mean: CCTE's Neural Network Formation Assay for Mean Interburst Interval, Shafer Lab (AID 2284046).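 Further: well-mean interburst interval of bursting electrodes as AUC over four recording days; curve fitted for decrease in interburst interval relative to DMSO.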 In a few lines: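 Network formation assay in primary rat cortical cultures, exposed from DIV 0 to 12. Mean interburst interval per well, integrated as AUC over four recordings.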
With `C[C@]12CC[C@@H]3c4ccc(O)cc4CC[C@H]3[C@@H]1CC[C@@H]2O`, the compound was called inactive.

Turning to `N[C@@H](CCC(=O)O)C(=O)O`, the compound was called inactive.

In the case of `N#CCCNCCC#N`, the compound was classed as inactive.

Regarding `CCCCC(CC)COC(=O)COc1ccc(Cl)cc1C` (centres undefined), the call was inactive.

On to `CC/C(=C(\c1ccccc1)c1ccc(OCCN(C)C)cc1)c1ccccc1`, for which the AC50 is 1030 nM (active).

Turning to `CC(C)Cc1ccc(C(C)C(=O)O)cc1` (centres undefined), the AC50 is 962 nM (active).
